Here are results for 16 compounds from ChEMBL document CHEMBL3433997, “St. Jude Leishmania screening dataset” (2016).

Solute carrier family 2, facilitated glucose transporter member 1 (Homo sapiens), sequence (P11166 whole entry): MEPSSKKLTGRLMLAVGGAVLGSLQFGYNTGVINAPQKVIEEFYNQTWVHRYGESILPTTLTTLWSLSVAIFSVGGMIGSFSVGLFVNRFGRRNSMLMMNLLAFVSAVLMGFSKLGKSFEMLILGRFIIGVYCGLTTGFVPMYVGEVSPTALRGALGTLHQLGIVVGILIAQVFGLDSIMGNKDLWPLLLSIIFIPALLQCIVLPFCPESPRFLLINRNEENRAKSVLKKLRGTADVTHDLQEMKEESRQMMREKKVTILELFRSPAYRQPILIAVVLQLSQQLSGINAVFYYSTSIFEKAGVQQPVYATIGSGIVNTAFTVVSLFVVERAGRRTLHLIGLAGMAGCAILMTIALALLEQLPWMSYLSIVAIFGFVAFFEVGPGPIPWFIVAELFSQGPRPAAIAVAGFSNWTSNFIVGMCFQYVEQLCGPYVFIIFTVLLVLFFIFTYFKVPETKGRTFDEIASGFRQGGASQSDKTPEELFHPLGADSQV

This experiment addresses Solute carrier family 2, facilitated glucose transporter member 1 (Homo sapiens) (UniProt P11166). Nature of the experiment: ST_JUDE_LEISH: Cytotoxicity at 2uM final concentration against transgenic Leishmania Mexicana promastigotes LmGLUT1 that are glucose transport deficient and complemented with the human glucose transporter GLUT1. Activity is measured by DNA content using SYBR green in vitro. It is filed as functional.
Consider `CCOC(=O)C1=C(C)NC2=C(C(=O)C(C(=O)OC)C(C)C2)C1c1cc(Br)c(OCC)c(OC)c1` (stereo unspecified), for which the inhibition (usually the drop in the measured response relative to a control, in per cent) was determined as 8.37%.

As for `Cc1[nH]c(C)c(-c2ccc(-c3ccc(Cl)cc3)nc2)c(=O)c1Cl`, the inhibition came out at 0.56%.

Regarding `COc1cccc(CN2CCCC(OC(c3ccc(F)cc3)c3ccc(F)cc3)C2)c1O` (stereo unspecified), the inhibition is 0.04%.

`N=C(N)NC(=O)Nc1cc(Br)c(Cl)c(Br)c1`: the inhibition is -0.91%.

Regarding `CCCc1cc(NCc2ccncc2)nc(Nc2ccc(F)cc2)n1`, the inhibition amounted to 13.4%.

`OCc1ccc2nc3c(cc2c1)-c1cccc2cccc-3c12`: the inhibition is 3.6%.

Regarding `CC1CCN(c2nc(C(=O)Nc3cccc4c3CCCC4)c(C(C)C)s2)CC1`, the inhibition amounted to 3.26%.

Turning to `CC(=O)N(C)C1CCN(Cc2cccc(-c3ccc(-c4nc5cc(F)ccc5[nH]4)cc3)c2)C1` (stereo unspecified), the inhibition came out at 3.46%.

In the case of `CN(C)c1ccc(/N=C2/N/C(=N/c3ccc(N(C)C)cc3)c3ccccc32)cc1`, the inhibition was 4.81%.

For `Cc1ccc(-c2nnc(-c3ccc(C(=O)NC4CCN(Cc5ccc(C#N)cc5)CC4)cc3)o2)cc1Br`, the inhibition was determined as 8.8%.

As for `CC(C)c1ccc(NC(=O)c2ccc(CN3CCCN(Cc4cccc(Cl)c4)CC3)cc2)cc1`, the inhibition is 0.69%.

Regarding `COc1cc(O)c2c(=O)c(OC)c(-c3cccc(Cl)c3OCC(=O)O)oc2c1OC`, the inhibition was -2.29%.

As for `N=C(N)c1cc(Br)cc(NC(=O)Nc2cc(Br)cc(C(=N)N)c2)c1`, the inhibition worked out at 2.46%.

Take `COc1ccc2nc(-c3ccccc3)cc(NCCN(C)C)c2c1`: the inhibition turned out to be 8.41%.

For `CCOc1ccc(C(C)NC(=O)Nc2ccccc2)cc1OCC` (stereo unspecified), the inhibition was 4.28%.

As to `Cc1cc(-c2ccc(NC(=O)N3CCc4cc(Br)c(N5CCN(C)CC5)cc43)cc2)cc(C)n1`, the inhibition amounted to 9.14%.
